The values that follow come from ChEMBL document CHEMBL2218924, “A broad activity screen in support of a chemogenomic map for kinase signalling research and drug discovery” (Biochem J, 2013).

The target of experiment [1] is Ribosomal protein S6 kinase alpha-4 (Homo sapiens) (UniProt O75676). The note with it: at 1 µM.
The target is the same in experiment [2]. The note with it: at 10 µM.
For experiment [3], the target named is SRSF protein kinase 3 (Homo sapiens) (UniProt Q9UPE1). The note with it: at 1 µM.
The target is the same in experiment [4]. The settings on record: at 10 µM.
For experiment [5], the target named is T1, Serine/threonine-protein kinase 4 (Homo sapiens) (UniProt Q13043).
T1 sequence (whole entry): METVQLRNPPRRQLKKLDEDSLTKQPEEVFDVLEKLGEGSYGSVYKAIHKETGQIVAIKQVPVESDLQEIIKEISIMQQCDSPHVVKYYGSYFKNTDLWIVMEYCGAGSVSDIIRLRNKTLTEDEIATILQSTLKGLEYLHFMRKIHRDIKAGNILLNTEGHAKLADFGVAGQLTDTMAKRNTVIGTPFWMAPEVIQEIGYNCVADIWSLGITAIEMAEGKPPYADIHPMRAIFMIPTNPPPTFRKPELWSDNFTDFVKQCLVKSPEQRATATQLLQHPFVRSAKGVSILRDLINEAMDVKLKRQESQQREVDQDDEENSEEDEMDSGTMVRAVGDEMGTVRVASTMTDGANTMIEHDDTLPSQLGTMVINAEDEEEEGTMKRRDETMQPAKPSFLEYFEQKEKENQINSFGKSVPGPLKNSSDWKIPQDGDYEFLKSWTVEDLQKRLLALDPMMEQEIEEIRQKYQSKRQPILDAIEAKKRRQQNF
The note with it: at 1 µM.

In experiment [6] the target is T1, Serine/threonine-protein kinase 4 (Homo sapiens). The note with it: at 10 µM.
For experiment [7], the target named is Serine/threonine-protein kinase 24 (Homo sapiens) (UniProt Q9Y6E0). The note with it: at 1 µM.
Experiment [8] has the same target. The settings on record: at 10 µM.
For experiment [9], the target named is T2, Serine/threonine-protein kinase 3 (Homo sapiens) (UniProt Q13188).
T2 sequence (whole entry): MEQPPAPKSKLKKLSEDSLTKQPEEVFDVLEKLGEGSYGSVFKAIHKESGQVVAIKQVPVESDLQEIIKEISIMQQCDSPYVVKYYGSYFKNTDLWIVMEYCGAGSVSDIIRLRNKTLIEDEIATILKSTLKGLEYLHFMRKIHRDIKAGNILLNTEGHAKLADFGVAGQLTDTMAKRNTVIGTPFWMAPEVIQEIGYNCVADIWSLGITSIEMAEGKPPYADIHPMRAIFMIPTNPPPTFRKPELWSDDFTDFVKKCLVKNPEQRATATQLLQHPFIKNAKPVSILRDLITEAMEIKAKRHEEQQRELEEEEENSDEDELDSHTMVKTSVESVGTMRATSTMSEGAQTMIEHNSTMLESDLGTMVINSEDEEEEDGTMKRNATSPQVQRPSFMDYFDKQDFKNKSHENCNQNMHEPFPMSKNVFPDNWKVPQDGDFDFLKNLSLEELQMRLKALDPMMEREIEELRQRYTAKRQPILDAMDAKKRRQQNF
The settings on record: at 1 µM.

Experiment [10] deals with T2, Serine/threonine-protein kinase 3 (Homo sapiens). The settings on record: at 10 µM.

Sequence of Serine/threonine-protein kinase 24 (Homo sapiens) (Q9Y6E0 whole entry, looked up): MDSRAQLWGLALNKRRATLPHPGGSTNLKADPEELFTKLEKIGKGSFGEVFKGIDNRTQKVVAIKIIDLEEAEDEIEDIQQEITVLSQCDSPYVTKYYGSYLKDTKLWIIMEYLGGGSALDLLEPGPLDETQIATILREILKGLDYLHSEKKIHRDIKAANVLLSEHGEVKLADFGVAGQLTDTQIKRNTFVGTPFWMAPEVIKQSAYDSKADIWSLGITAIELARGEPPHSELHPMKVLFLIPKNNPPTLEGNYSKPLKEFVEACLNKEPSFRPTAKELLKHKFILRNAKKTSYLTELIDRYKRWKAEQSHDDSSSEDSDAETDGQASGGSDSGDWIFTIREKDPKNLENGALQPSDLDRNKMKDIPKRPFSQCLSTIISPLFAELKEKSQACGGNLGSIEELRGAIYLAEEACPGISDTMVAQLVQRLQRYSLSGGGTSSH
Sequence of SRSF protein kinase 3 (Homo sapiens) (Q9UPE1 whole entry): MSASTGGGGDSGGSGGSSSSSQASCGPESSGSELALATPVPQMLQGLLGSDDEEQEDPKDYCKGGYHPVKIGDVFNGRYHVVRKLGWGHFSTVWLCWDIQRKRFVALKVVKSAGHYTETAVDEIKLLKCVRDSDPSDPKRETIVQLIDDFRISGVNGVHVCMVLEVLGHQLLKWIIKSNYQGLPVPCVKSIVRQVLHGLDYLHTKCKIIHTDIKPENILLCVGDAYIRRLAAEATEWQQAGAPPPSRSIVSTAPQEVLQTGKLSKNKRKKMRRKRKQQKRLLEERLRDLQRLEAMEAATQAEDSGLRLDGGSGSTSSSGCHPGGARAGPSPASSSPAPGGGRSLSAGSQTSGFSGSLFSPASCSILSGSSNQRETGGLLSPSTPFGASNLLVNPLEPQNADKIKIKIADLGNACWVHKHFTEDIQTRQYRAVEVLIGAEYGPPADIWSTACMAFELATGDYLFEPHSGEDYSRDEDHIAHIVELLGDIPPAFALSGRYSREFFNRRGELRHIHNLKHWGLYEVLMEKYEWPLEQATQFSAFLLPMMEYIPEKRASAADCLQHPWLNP
Sequence of Ribosomal protein S6 kinase alpha-4 (Homo sapiens) (O75676 whole entry, looked up): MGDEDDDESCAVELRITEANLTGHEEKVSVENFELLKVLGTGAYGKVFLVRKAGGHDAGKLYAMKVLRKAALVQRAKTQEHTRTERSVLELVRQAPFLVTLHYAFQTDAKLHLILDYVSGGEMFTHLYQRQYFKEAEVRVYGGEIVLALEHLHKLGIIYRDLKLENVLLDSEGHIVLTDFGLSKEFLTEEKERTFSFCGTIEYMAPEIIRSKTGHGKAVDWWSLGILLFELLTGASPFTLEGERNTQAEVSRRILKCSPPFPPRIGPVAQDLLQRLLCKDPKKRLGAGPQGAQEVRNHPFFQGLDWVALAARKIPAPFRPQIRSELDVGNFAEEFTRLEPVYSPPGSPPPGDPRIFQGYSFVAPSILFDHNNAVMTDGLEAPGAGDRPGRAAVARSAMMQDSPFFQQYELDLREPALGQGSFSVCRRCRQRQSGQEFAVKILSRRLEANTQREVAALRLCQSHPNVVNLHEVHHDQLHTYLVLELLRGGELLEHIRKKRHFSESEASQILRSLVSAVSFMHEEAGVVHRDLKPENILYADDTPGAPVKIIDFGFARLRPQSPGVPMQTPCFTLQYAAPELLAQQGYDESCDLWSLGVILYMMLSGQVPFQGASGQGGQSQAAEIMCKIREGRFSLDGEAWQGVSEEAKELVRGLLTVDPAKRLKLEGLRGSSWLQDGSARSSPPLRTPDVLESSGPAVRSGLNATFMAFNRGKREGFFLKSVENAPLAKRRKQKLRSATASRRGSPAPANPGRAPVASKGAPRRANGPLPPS

On to `CC(C)[C@H](CO)Nc1nc(Nc2cccc(Cl)c2)c2ncn(C(C)C)c2n1`, for which the residual activity (as a rule, the signal under treatment as a percentage of the control signal) was determined as 95% in [1]; 62% in experiment [2]; 73% in experiment [3]; 17% in experiment [4]; 63% in [5]; 30% in experiment [6]. Further, the residual activity in experiment [7] was determined as 58%; in [8], 20%.

Regarding `O=C1c2ccccc2-c2nc3nnnn3nc21`, the residual activity in [1] is 108%; in experiment [2] it was 108%; in experiment [3], 107%; in experiment [4] it was 83%; in experiment [5], 108%; in [6], 110%.

As to `C[S+]([O-])c1ccc(-c2nc(-c3ccc(F)cc3)c(-c3ccncc3)[nH]2)cc1` (centres undefined), the residual activity worked out at 102% in experiment [1]; 81% in experiment [2]; 102% in experiment [3]; 101% in experiment [4]; 111% in experiment [5]; 109% in [6]. Moreover, the residual activity stood at 104% in [9], 93% in experiment [10], 115% in experiment [7] and 102% in experiment [8].

`COc1ccc2c(c[n+](C)c3c4cc5c(cc4ccc23)OCO5)c1OC`: the residual activity in experiment [2] stood at 94%; in experiment [3] it was 110%; in [4] it was 66%; in [5], 92%; in experiment [6] it was 98%; in experiment [10], 94%. The residual activity in experiment [7] and in [8] was 73% throughout.

On to `O=C1NC(=O)c2c1c1c3ccccc3n3c1c1c2c2ccccc2n1C1CCC3O1`, for which the residual activity in experiment [1] is 56%; in [2], 64%; in experiment [3], 99%; in experiment [4], 96%; in experiment [5], 19%; in experiment [6], -1%. Moreover, the residual activity in experiment [9] stood at 10%; in experiment [10], 12%; in experiment [7], 80%; in experiment [8] it was 65%.

On to `c1cc(-c2cnn3cc(-c4ccc(OCCN5CCCCC5)cc4)cnc23)ccn1`, for which the residual activity in experiment [1] turned out to be 103%; in experiment [2], 70%.

Turning to `COc1cc2ncnc(Nc3ccc(OCc4ccccc4)cc3)c2cc1OC`, the residual activity was 99% in experiment [1]; 101% in [2]; 122% in [3]; 89% in experiment [4]; 95% in experiment [5]; 104% in experiment [6]. Moreover, the residual activity came out at 111% in experiment [9], 81% in experiment [10], 70% in experiment [7] and 90% in experiment [8].

Turning to `CN[C@@H]1C[C@H]2O[C@@](C)([C@@H]1OC)n1c3ccccc3c3c4c(c5c6ccccc6n2c5c31)C(=O)NC4`, the figures for the residual activity in experiment [1], in [2] and in experiment [4] were 1%, -1% and 40%, respectively.

With `O=c1[nH]c2ccccc2n1C1CCN(Cc2ccc(-c3nc4cc5[nH]cnc5cc4nc3-c3ccccc3)cc2)CC1`, the residual activity in experiment [1] is 106%; in experiment [2] it was 96%; in [3], 112%; in experiment [4] it was 91%; in experiment [5], 102%; in [6], 80%. For the same compound, the residual activity amounted to 106% in [9], 80% in experiment [10], 72% in experiment [7] and 80% in experiment [8].

As to `O=[N+]([O-])/C=C/c1ccc2c(c1)OCO2`, the residual activity in [1] was found to be 90%; in [2], 101%; in [3] it was 120%; in [4] it was 93%; in [5], 101%; in [9], 104%. The residual activity turned out to be 91% in experiment [10], 77% in experiment [7] and 75% in experiment [8].

`COC(=O)[C@@]1(O)C[C@H]2O[C@]1(C)n1c3ccccc3c3c4c(c5c6ccccc6n2c5c31)C(=O)NC4`: the residual activity was -1% in experiment [1]; 0% in experiment [2]; 11% in experiment [3]; 2% in experiment [4]; 5% in experiment [5]; 1% in [6]. Moreover, the residual activity in experiment [9] amounted to 2%; in experiment [10], 1%; in experiment [7], 14%; in experiment [8], 0%.

Consider `COc1ccc2c(c1)/C(=C/c1cnc[nH]1)C(=O)N2`, for which the residual activity in experiment [1] amounted to 63%; in experiment [2], 19%; in experiment [9], 16%; in experiment [10] it was 3%.

Turning to `N/C(=N\[N+](=O)[O-])N/N=C\c1ccc(-c2cccc([N+](=O)[O-])c2)o1`, the residual activity came to 97% in experiment [1], 84% in [2], 98% in experiment [7] and 79% in experiment [8].

`CCc1nc(-c2ccc(OC)cc2)[nH]c1-c1ccncc1`: the residual activity in [3] came to 123%; in experiment [4], 103%; in experiment [6], 111%.

On to `CCn1cnc2c(Nc3cccc(Cl)c3)nc(N[C@@H]3CCCC[C@@H]3N)nc21`, for which the residual activity in experiment [1] is 79%; in [2], 60%; in experiment [3] it was 95%; in experiment [4], 71%; in experiment [5], 64%; in experiment [6] it was 47%. Besides, the residual activity in experiment [10] stood at 70%; in experiment [7], 78%; in [8], 59%.

On to `O=C1Nc2ccc3ncsc3c2/C1=C/c1c[nH]cn1`, for which the residual activity in [1] was 20%; in experiment [2], 6%; in experiment [3], 98%; in [4] it was 68%; in experiment [5] it was 1%; in [6] it was 3%. Further, the residual activity was 2% in experiment [9], 1% in experiment [10], 3% in experiment [7] and 0% in experiment [8].

Consider `CC(C)(C)c1cc(C=C(C#N)C#N)cc(Br)c1O`, for which the residual activity amounted to 105% in experiment [3], 104% in experiment [5], 119% in [6] and 100% in [8].

For the compound `COc1cc(OC)c(/C=C2\C(=O)Nc3ccccc32)c(OC)c1`, the residual activity in [1] was found to be 96%; in [2], 94%; in experiment [3] it was 101%; in [5], 108%; in [6], 105%; in [9], 102%. Moreover, the figures for the residual activity in experiment [10], in experiment [7] and in experiment [8] were 91%, 80% and 76%, respectively.
